Results taken from PubChem BioAssay AID1508636 (National Center for Advancing Translational Sciences (NCATS), 2021).
Inconclusive results are not listed. Calls of active or inactive are those of the source. Calls follow the shape of the dose curve; as a rule, active = well fitted inhibition curve with a large enough effect; inconclusive = small, poorly fitted or top-dose-only effect; inactive = flat fitted curve, though single readings scatter. *1 amine or outer side, *2 acyl side, *3 side chain or, on linkers, in order; H or OH if unused. Where a SMILES comes first, the peptide text is derived from it. Bridges are numbered along the chain shown (N, C = ends). Roman numbers before positions name the chains, in order. [ ]: non-standard residue; d: D form. The star is where a group is joined. ξ: configuration not given here. Actinocin(9to1) = Cc1c2oc3c(C)ccc(C(=O)[*:1])c3nc-2c(C(=O)[*:2])c(N)c1=O; ξNMeV = CNC(C(=O)O)C(C)C; Cbz = O=C(OCc1ccccc1)*; Nva = CCC[CH](N)C(=O)O; ξV = CC(C)C(N)C(=O)O; Sar = CNCC(=O)O

Biological target: ATP-dependent translocase ABCB1 (Homo sapiens) (UniProt P08183)
Test: qHTS for characterization and localization of zebrafish homologs of the human ABCB1 multidrug transporter: P-gp overexpressing MDR-19 cells
Conditions: MDR-19 cells overexpressing P-gp, CellTiter-Glo luminescence viability, 72 h; series mostly up to 46.1 µM
Description: The zebrafish has emerged as a potential model to study the blood-brain barrier (BBB) given its similarities with mammalian systems. However, little information has been available with regard to homologous ATP-binding cassette transporters expressed at the zebrafish BBB. Two transporters that are highly expressed at the human BBB are P-glycoprotein (P-gp, encoded by the ABCB1 gene) and ABCG2 (encoded by the ABCG2 gene). In this study, we focus on characterization of P-gp homologs in the zebrafish, which has two genes that are homologous to human ABCB1 - abcb4 and abcb5. We generated stably-transfected cell lines to determine their substrate specificities. […] Zebrafish abcb4 also colocalized with claudin 5 expression in brain endothelial cells.
A high-throughput screen was performed as previously described on empty vector transfected cells, P-gp-overexpressing MDR-19 cells and cells transfected with full-length zebrafish abcb4 (ZF Abcb4) or abcb5 (ZF Abcb5). Briefly, cells were plated into 1536-well plates at a density of 500 cells/well in 5 uL media. P-gp substrate compounds (approximately 90) selected from our previous study were then added at varying concentrations using a 1536-head pin tool (Kalypsis, San Diego, CA) and plates were incubated at 37C in 5% CO2 for 72 h. CellTiter-Glo reagent (Promega) was dispensed into the wells, incubated for 5 min and luminescence was read on a ViewLux instrument (Perkin-Elmer).
Cytotoxic compounds were defined as those that yielded a curve class of -1.1, -1.2, -2.1, -2.2, -2.3, or -2.4, a maximum response of >50% and an AC50 of < 10 uM. All compounds from screening analysis were tested in Vector (empty vector control), MDR-19 (P-gp overexpressing), zebrafish abcb4 (ZF Abcb4) and abcb5 (ZF Abcb5) expression cell lines.
1. Tobie D Lee, Olivia W Lee, Kyle R Brimacombe, Lu Chen, Rajarshi Guha, Sabrina Lusvarghi, Bethilehem G Tebase, Carleen Klumpp-Thomas, Robert W Robey, Suresh V Ambudkar, Min Shen, Michael M Gottesman, Matthew D Hall. A High-Throughput Screen of a Library of Therapeutics Identifies Cytotoxic Substrates of P-glycoprotein. Mol Pharmacol. 2019, Nov;96(5):629-640.

Sequence of ATP-dependent translocase ABCB1 (Homo sapiens) (P08183 whole entry, looked up): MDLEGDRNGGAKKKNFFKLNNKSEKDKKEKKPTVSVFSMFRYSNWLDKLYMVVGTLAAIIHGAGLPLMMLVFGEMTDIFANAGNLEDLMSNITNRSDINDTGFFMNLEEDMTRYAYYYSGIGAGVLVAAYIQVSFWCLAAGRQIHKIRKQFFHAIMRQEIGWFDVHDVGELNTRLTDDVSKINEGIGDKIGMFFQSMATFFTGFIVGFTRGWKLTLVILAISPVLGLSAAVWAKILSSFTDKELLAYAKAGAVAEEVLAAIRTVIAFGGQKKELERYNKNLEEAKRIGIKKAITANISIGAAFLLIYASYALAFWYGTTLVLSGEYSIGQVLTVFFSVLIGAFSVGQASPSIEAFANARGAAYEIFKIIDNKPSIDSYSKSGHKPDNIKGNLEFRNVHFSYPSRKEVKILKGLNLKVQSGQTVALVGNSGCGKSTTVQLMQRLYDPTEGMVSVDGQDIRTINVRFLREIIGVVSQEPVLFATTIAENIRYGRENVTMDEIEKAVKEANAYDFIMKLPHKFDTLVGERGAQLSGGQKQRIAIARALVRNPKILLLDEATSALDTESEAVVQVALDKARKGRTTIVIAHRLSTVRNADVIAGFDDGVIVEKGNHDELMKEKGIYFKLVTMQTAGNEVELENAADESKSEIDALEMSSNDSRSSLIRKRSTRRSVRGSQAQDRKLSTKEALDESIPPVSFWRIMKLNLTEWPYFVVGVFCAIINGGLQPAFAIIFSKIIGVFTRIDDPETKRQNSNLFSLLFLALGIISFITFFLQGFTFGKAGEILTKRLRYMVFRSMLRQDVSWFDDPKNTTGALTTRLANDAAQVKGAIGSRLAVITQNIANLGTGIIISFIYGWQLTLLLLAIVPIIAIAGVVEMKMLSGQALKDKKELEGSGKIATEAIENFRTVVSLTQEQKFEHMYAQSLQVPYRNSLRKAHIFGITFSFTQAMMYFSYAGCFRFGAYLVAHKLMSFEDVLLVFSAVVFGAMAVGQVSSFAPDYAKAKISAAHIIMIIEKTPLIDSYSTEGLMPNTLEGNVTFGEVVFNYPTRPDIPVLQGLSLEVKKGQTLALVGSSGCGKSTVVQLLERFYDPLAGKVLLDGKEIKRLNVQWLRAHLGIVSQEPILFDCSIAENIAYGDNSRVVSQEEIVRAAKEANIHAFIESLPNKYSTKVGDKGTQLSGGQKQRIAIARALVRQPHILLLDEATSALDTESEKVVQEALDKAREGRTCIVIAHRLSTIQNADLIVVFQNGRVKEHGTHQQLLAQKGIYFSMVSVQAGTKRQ

Which Potency does the source give for COC[C@H](NC(=O)c1cnc(C)s1)C(=O)N[C@@H](COC)C(=O)N[C@@H](Cc1ccccc1)C(=O)[C@@]1(C)CO1 here?
The Potency was 0.59 µM (active).

Which Potency does the source give for CC[C@@H]1C(=O)N(C)c2cnc(Nc3ccc(C(=O)NC4CCC(N5CCN(CC6CC6)CC5)CC4)cc3OC)nc2N1C(C)C (stereo not given in full) here?
Its Potency is 2.35 µM (active).

For Cc1[nH]c2ccccc2c1CCNCc1ccc(/C=C/C(=O)NO)cc1, which Potency is on record?
Its Potency is 1.32 µM (active).

For CC(C)(C)c1cnc(CSc2cnc(NC(=O)C3CCNCC3)s2)o1, which Potency is on record?
The Potency was 24.1 µM (active).

With CC(C)C[C@H](NC(=O)[C@H](CCc1ccccc1)NC(=O)CN1CCOCC1)C(=O)N[C@@H](Cc1ccccc1)C(=O)N[C@@H](CC(C)C)C(=O)[C@@]1(C)CO1 as the compound, how does the Potency read?
Its Potency is 0.743 µM (active).

CCN(CC)Cc1ccc(C(=O)N(CCc2ccccc2OC)[C@@H]2CCNC2)cc1 was tested. Which Potency did it give?
Its Potency is “inactive”.

C=CCNC1=C2CC(C)CC(OC)C(O)C(C)/C=C(\C)C(OC(N)=O)C(OC)/C=C/C=C(\C)C(=O)NC(=CC1=O)C2=O (stereo not given) was tested. Which Potency did it give?
The Potency was 10.5 µM (active).

For CCCC(C=O)NC(=O)C(CC(C)C)NC(=O)C(CC(C)C)NC(=O)OCc1ccccc1 (stereo not drawn) (Cbz-Leu-Leu-[Nva]-aldehyde; configuration not given here), which Potency is on record?
The Potency was 4.18 µM (active).

Which Potency does the source give for CN(C)c1ccc(C(=C2C=CC(=[N+](C)C)C=C2)c2ccc(N(C)C)cc2)cc1 here?
The Potency was 4.69 µM (active).

Which Potency does the source give for CC(C)CC(=O)Nc1n[nH]c2c1CN(C(=O)C1CCN(C)CC1)C2(C)C here?
Its Potency is “inactive”.

With C/C=C1/NC(=O)C2CSSCCC=CC(CC(=O)NC(C(C)C)C(=O)N2)OC(=O)C(C(C)C)NC1=O (stereo not given) as the compound, how does the Potency read?
The Potency was 7.43 µM (active).

Which Potency does the source give for CCCCc1nc2cc(C=CC(=O)NO)ccc2n1CCN(CC)CC here?
Its Potency is 5.26 µM (active).

For CC1(C)CC(NC(=O)C(=O)Nc2ccc(Br)cc2)CC(C)(C)N1, which Potency is on record?
The Potency was “inactive”.

NC(=O)Nc1cc(-c2cccc(F)c2)sc1C(=O)N[C@H]1CCCNC1 was tested. Which Potency did it give?
The Potency was 8.33 µM (active).

With COc1cc(N2CCC(O)CC2)ccc1Nc1nc(Nc2ccccc2S(=O)(=O)C(C)C)c2[nH]cnc2n1 as the compound, how does the Potency read?
Its Potency is “inactive”.

How did the Potency turn out when CCS(=O)(=O)c1cccc(-c2cc(C(=O)NC3CCN(C)CC3)c(C)c3[nH]c4ncc(C)cc4c23)c1 was run?
The Potency was “inactive”.

C=C1CO[C@@]2(O[C@H]3CC4C5CC=C6C[C@@H](O)C[C@@H](O[C@@H]7OC[C@H](O)[C@H](O[C@@H]8OC[C@@H](O)[C@H](O)[C@H]8O)[C@H]7O[C@@H]7O[C@@H](C)[C@H](OC(C)=O)[C@@H](OC(C)=O)[C@H]7OC(C)=O)[C@]6(C)C5CC[C@]4(C)[C@@H]3[C@@H]2C)[C@@H](O)[C@H]1OC1OC(C)C(O)C(O)C1O (stereo not given in full) was tested. Which activity change, negative = inhibition did it give?
The activity change, negative = inhibition was 3.31% [at 8.96 µM] (inactive).

For CCN(CCCO)CCCOc1ccc2c(Nc3cc(CC(=O)Nc4cccc(F)c4)[nH]n3)ncnc2c1, which Potency is on record?
The Potency was “inactive”.

For CN(C)C1CCN(C(=O)c2ccc(NC(=O)Nc3ccc(-c4nc(N5CCOCC5)nc(N5CCOCC5)n4)cc3)cc2)CC1, which Potency is on record?
The Potency was “inactive”.

For CCn1c(-c2nonc2N)nc2c(C#CC(C)(C)O)ncc(OC[C@H]3CCCNC3)c21, which Potency is on record?
Its Potency is “inactive”.

How did the Potency turn out when CC(=O)O[C@@H]1C[C@H](O)[C@@]23CO[C@@H](O)C1(C)[C@@H]2C[C@@H](O)[C@]1(C)[C@@H]3C(=O)[C@H](OC(C)=O)[C@@]2(C)[C@H](c3ccoc3)C[C@H]3O[C@]321 was run?
The Potency was 3.72 µM (active).

For C[C@@H](Oc1cc(-n2cnc3ccc(CN4CCN(C)CC4)cc32)sc1C(N)=O)c1ccccc1C(F)(F)F, which Potency is on record?
Its Potency is 0.469 µM (active).

CC(C)C[C@H](NC(=O)[C@@H](NC(=O)c1cccc(-c2ccccc2)n1)[C@@H](C)O)B(O)O was tested. Which Potency did it give?
The Potency was 0.372 µM (active).

Which Potency does the source give for C#CCN(Cc1cc2c(=O)n(C)c(CN3CCN(C)CC3)nc2cc1Cl)c1ccc(C(=O)NCc2cccnc2)cc1 here?
The Potency was “inactive”.

For O=C(NC1CC1)c1cccc(-c2ccc3c(NC(=O)C4CC4)n[nH]c3c2)c1, which Potency is on record?
Its Potency is “inactive”.

Which Potency does the source give for Cc1ccc(C(=O)N(CCCN)C(c2nc3cc(Cl)ccc3c(=O)n2Cc2ccccc2)C(C)C)cc1 (stereo not given) here?
Its Potency is 14.8 µM (active).

Which Potency does the source give for COc1cc(C(=O)NC2CCN(C)CC2)ccc1Nc1ncc2c(n1)N(C1CCCC1)CC(F)(F)C(=O)N2C here?
Its Potency is 3.32 µM (active).

Which Potency does the source give for Cc1c2oc3c(C)ccc(C(=O)N[C@@H]4C(=O)NC(C(C)C)C(=O)N5CCC[C@H]5C(=O)N(C)CC(=O)N(C)C(C(C)C)C(=O)O[C@@H]4C)c3nc-2c(C(=O)N[C@@H]2C(=O)NC(C(C)C)C(=O)N3CCC[C@H]3C(=O)N(C)CC(=O)N(C)C(C(C)C)C(=O)O[C@@H]2C)c(N)c1=O (stereo not given in full) (I: T[ξV]P[Sar][ξNMeV] / II: T[ξV]P[Sar][ξNMeV]; ester I:1-I:C, II:1-II:C; linker I:N-II:N via Actinocin(9to1)) here?
The Potency was 0.469 µM (active).

How did the Potency turn out when COc1cc2ncn(-c3cc(OCc4ccccc4C(F)(F)F)c(C(N)=O)s3)c2cc1OC was run?
Its Potency is 5.4 µM (active).

C=CCn1c(=O)c2cnc(Nc3ccc(N4CCN(C)CC4)cc3)nc2n1-c1cccc(C(C)(C)O)n1 was tested. Which Potency did it give?
The Potency was 4.69 µM (active).

How did the Potency turn out when CN(C)C/C=C/C(=O)Nc1cccc(C(=O)Nc2ccc(Nc3nccc(-c4cccnc4)n3)cc2)c1 was run?
The Potency was “inactive”.

With COc1cc2c(NC3CCN(C(C)C)CC3)nc(N3CCCN(C)CC3)nc2cc1OCCCN1CCCC1 as the compound, how does the Potency read?
The Potency was “inactive”.

O=C(NC1CCNCC1)c1[nH]ncc1NC(=O)c1c(Cl)cccc1Cl was tested. Which Potency did it give?
The Potency was “inactive”.

With COc1ccc(CC2C(=O)NC(C)C(=O)N(C)C3Cc4ccc(cc4)Oc4cc(ccc4OC4OC(CO)C(O)C(O)C4O)CC(C(=O)NC(C)C(=O)NC(C)C(=O)N2C)N(C)C3=O)cc1 (stereo not given) as the compound, how does the Potency read?
The Potency was “inactive”.

Which Potency does the source give for C[C@@]12O[C@@H](C[C@]1(O)CO)n1c3ccccc3c3c4c(c5c6ccccc6n2c5c31)CNC4=O here?
Its Potency is 8.33 µM (active).

How did the Potency turn out when CN(c1ncccc1CNc1nc(Nc2ccc3c(c2)CC(=O)N3)ncc1C(F)(F)F)S(C)(=O)=O was run?
The Potency was 18.7 µM (active).

CC1(C)CC[C@]2(C(=O)OC3OC(CO)C(O)C(O)C3O)CC[C@]3(C)C(=CCC4[C@@]5(C)CC[C@H](OC6OC(C(=O)O)C(O)C(O)C6O)C(CO)(CO)C5CC[C@]43C)[C@@H]2C1 (stereo not given in full) was tested. Which Potency did it give?
The Potency was “inactive”.

How did the Potency turn out when COc1cc2c(NC3CCN(C(C)C)CC3)nc(N3CCCN(C)CC3)nc2cc1OCCOCCN(C)C was run?
Its Potency is “inactive”.

Which activity change, negative = inhibition does the source give for C[C@@H]1O[C@@H](O[C@H]2[C@@H](OC(=O)[C@]34CCC(C)(C)CC3C3=CCC5[C@@]6(C)C[C@H](O)[C@H](O[C@@H]7O[C@H](CO)[C@@H](O)[C@H](O)[C@H]7O[C@@H]7OC[C@@H](O)[C@H](O)[C@H]7O)[C@@](C)(C(=O)O)C6CC[C@@]5(C)[C@]3(C)CC4)OC[C@H](O)[C@@H]2O)[C@H](O)[C@H](O)[C@H]1O[C@@H]1OC[C@@H](O)[C@H](O)[C@H]1O (stereo not given in full) here?
Its activity change, negative = inhibition is -1.44% [at 8.96 µM] (inactive).

For CCC(C)C(=O)OC1CC(O)C23C4OCC5(C(O)CC2C1(C)C(O)O4)C3C(=O)C(O)C1(C)C(O)(c2ccoc2)CC2OC251 (stereo not given), which Potency is on record?
The Potency was “inactive”.
